# The entries come from a sample that favours hits as a whole.
# ST2 IL33 inh: inhibitors of human ST2 (IL1RL1) binding to IL-33, primary screen, biochemical, AlphaLISA; Interleukin-1 receptor-like 1 (Homo sapiens), Q01638; AlphaLISA ST2-Fc/biotin-IL-33 interaction, 1 h; inhibition, % for hits at 17 µM; 78,000 tested, 2.3% active; in the data active = inhibition above about 30%
# Target sequence (Q01638 whole entry, looked up): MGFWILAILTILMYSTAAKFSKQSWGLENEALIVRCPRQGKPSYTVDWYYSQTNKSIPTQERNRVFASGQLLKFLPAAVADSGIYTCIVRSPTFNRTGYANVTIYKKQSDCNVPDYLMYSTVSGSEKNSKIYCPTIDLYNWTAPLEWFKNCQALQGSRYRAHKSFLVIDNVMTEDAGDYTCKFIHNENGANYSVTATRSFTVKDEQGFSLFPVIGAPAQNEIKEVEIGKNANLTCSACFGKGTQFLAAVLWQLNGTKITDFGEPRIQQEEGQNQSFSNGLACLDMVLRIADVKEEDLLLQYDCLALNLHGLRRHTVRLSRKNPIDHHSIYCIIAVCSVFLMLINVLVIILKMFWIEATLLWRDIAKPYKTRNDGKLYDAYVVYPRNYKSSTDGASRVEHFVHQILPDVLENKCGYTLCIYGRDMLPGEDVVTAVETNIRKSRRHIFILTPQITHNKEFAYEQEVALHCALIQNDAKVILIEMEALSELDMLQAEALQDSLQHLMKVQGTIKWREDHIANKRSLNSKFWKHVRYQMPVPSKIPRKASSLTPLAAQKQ
# * marks the source's active call; other numbers are inactive results; i = inactive; ! = a repeat was not active.
SMILES,ST2 IL33 inh
Cc1ccc(S(=O)(=O)NC2=NCN(c3ccc(Cl)cc3)CN2)cc1,i
COc1cccc(/C=C2/SC(=Nc3ccccc3Cl)NC2=O)c1OC,31.0%*
N#C/C(=C\c1ccc(Cl)cc1)c1nc(C2CC2)cs1,66.0%*
CCOc1ccc(-n2c3nc(=O)n(C)c(=O)c-3cc3ccccc32)cc1,i
CC(=O)c1ccc(NC(=O)c2ccc(-c3ccccc3)cc2)cc1,30.0%*
COc1ccc(-c2cc(C(=O)Nc3sc4c(c3C(N)=O)CCC(C)C4)no2)cc1OC (stereo not given),i
O=C1C(=Cc2cccn2-c2ccc(Cl)cc2)C(=O)c2ccccc21,i
CN(C)c1ccc(C(=O)N[C@H]2C[C@@H](c3nc(-c4ccccn4)no3)N(C)C2)cc1,i
C=CCC1c2cccc(C(=O)O)c2C(=O)N1c1cccc(OC)c1 (stereo not given),i
Cc1ccc(-n2c(SCc3ccccc3)nc3c(c2=O)SCC3)cc1,30.0%*!
CCOC(=O)C1(CCCc2ccccc2)CCN(C(=O)C2CC23CCC3)CC1 (stereo not given),i
CCCCN(C)CCCNC(=O)CN1C(=O)/C(=C\c2cccc(Cl)c2)Sc2ccccc21,43.0%*
CCCCNC(=O)Cn1cnc2c1c(=O)n(C)c(=O)n2C,i
COc1cccc(N2C(=O)c3ccc(F)cc3C2=O)c1,i
CCCOc1ccc(C(=O)Nc2ccccc2I)cc1,i
CC(=O)Oc1ccc(N2C(=O)C3C4c5ccccc5C(C)(c5ccccc54)C3C2=O)cc1 (stereo not given),i
CCCc1nc(C)c(CNC(=O)CC2COCCN2)s1 (stereo not given),i
O=C(NCC1CCCO1)C1c2ccccc2C(=O)N2CCc3ccccc3C12 (stereo not given),i
Nc1ccccc1S(=O)(=O)NCC(=O)N1CCCC1,i
O=C(NC1CCN(Cc2ccccc2)CC1)C1CCCN(S(=O)(=O)c2cnc[nH]2)C1 (stereo not given),i
O=[N+]([O-])c1cc(C=Nc2ccc(N3CCOCC3)cc2)ccc1Cl,48.0%*
CCOc1cc(C)c2c(=O)c(Oc3ccccc3)c(C(F)(F)F)oc2c1,i
CCOc1ccc(/C=C(\C#N)c2nc(-c3ccc(OCC)cc3)cs2)cc1,33.0%*
Cc1ccc(C2OC(=O)c3ccccc32)cc1Cl (stereo not given),i
CCCN(CCC)S(=O)(=O)c1ccc(C(=O)Nc2nnc(-c3ccccc3OC)o2)cc1,i
SMILES,ST2 IL33 inh
Clc1ccc(-c2cn3ccccc3n2)cc1,i
Cc1ccc2nc(N3CCC(C(=O)NCCC4COc5ccccc5O4)CC3)nc(C)c2c1 (stereo not given),i
CCOC(=O)c1c(NC(=O)COc2ccc3c(C)cc(=O)oc3c2)sc2c1CCCC2,i
Cc1ccc(/C=C2\N=C(c3ccccc3C)OC2=O)o1,65.0%*
C=CCN1C(=O)c2ccccc2Sc2ccc(C(=O)NC3CC3)cc21,i
CCSc1nnc(NC(=O)CS(=O)(=O)c2c[nH]c3ccccc23)s1,i
O=C(c1cc2ncc(Br)cn2n1)N1CCOCC1,38.0%*
COc1ccc2c(c1)c(C(=O)N1CCC3(CCCN(C)C3=O)C1)c(C)n2C (stereo not given),i
O=C(C1CC1)N1CCc2cc(Br)cc(S(=O)(=O)NCCCN3CCOCC3)c21,i
Cc1nc(C(C)C)sc1C(=O)NCCNS(C)(=O)=O,i
COc1cc(F)ccc1-c1c(-c2ccccc2)ncn1C[C@H]1CCCN1,i
Cc1ccc(S(=O)(=O)NC2=NCN(c3ccc([N+](=O)[O-])cc3)CN2)cc1,i
CC(=O)N[C@@H]1C[C@H](Cc2ccccc2)O[C@H](c2c(Cl)nc3sccn23)C1,i
COc1ccc(/C=C2\SC(=O)N(c3ccc(O)cc3)C2=O)cc1,i
CC1=NN(c2ccc(Cl)c(C(=O)O)c2)C(=O)/C1=C\c1ccc(Cl)cc1,48.0%*
CC(=O)Nc1cc(C)c2c(=O)oc3ccccc3c2n1,i
COc1ccc(Nc2cc(C)nc(Nc3ccc(NC(=O)CCCc4ccccc4)cc3)n2)cc1,31.0%*
CCCNC(=O)c1cc(-c2cccs2)on1,i
COc1ccc(CN2CCCN(CC(=O)Nc3cccc(SC)c3)S2(=O)=O)cc1,i
COc1ccccc1N1CCN(CC[C@H]2CN(C(=O)N3CCOCC3)CC[C@H]2CC(=O)O)CC1,33.0%*
COc1ccc(/C=N\OCC(=O)Nc2sc3c(c2C#N)CC(C)(C)NC3(C)C)cc1,i
O=C(Nc1ccc2c(c1)OCO2)c1ccc(Br)cc1,i
N#C/C(=C\c1ccc(O)cc1O)c1nc2ccccc2[nH]1,i
CC(C)CN1CC[C@H](c2nnc(-c3ccco3)o2)C1,i
CCn1cnc2cc(NCc3cccs3)ccc21,i
SMILES,ST2 IL33 inh
Cc1ccc(N=Cc2cccc(C(=O)O)c2O)cc1,i
CCC(C)NC(=O)c1cc2cc3ccc(Cl)cc3nc2o1 (stereo not given),31.0%*!
O=C(NC1CC1)c1ccc2c(c1)N(Cc1ccccc1Cl)C(=O)CS2,i
CCCC(=O)N1c2ccccc2-c2nnc(SC)nc2OC1c1cccc(C)n1 (stereo not given),i
COC(=O)c1sc2ccccc2c1NC(=O)CN1C(=O)c2ccccc2C1=O,i
O=C(Nc1ccccc1O)c1cc2ccccc2o1,i
Cc1ccc(CN2CCC=C(CCNC(=O)c3ccco3)C2)cc1,i
COc1ccc(N(CN2C(=O)c3cccc([N+](=O)[O-])c3C2=O)C(C)=O)cc1,i
COc1ccccc1-c1nnc(NC(=O)c2ccc(S(=O)(=O)N(C)C3CCCCC3)cc2)o1,i
CCOC(=O)c1c(NC(=O)c2ccc(Br)s2)sc2c1CCN(C)C2,i
COc1ccc([N+](=O)[O-])cc1NC(=O)C(Cl)(Cl)Cl,i
O=C(O)c1cccc(NC(=O)c2ccc(-c3ccccc3)cc2)c1,i
O=C(Nc1ccc(O)cc1)C1CC=CCC1 (stereo not given),34.0%*
Cc1nc2ccccc2c(=O)n1CCCO,i
O=C(Nc1nc(-c2ccc(F)cc2)cs1)c1ccc(S(=O)(=O)N2CCCCC2)cc1,i
COc1ccc(C(=O)CSc2nnc(C(O)c3ccccc3)n2-c2ccccc2)cc1 (stereo not given),i
O=C(Cc1ccc([N+](=O)[O-])cc1)NCCO,i
C#CCN(C)C[C@@H]1C=C(C)[C@H](Cc2nnc(-c3ccccc3)o2)C[C@H]1C(C)C,i
CS(=O)(=O)N(CC(=O)Nc1ccccc1Cl)c1ccc(Cl)c(Cl)c1,i
CCCc1ccc(OCC(O)CN2CC(C)OC(C)C2)cc1 (stereo not given),i
COc1ccc2c(=O)c(-c3ccc4c(c3)OCCCO4)coc2c1,i
CCOC(=O)c1c(C)oc2c(Br)cc(NS(=O)(=O)c3ccc(Cl)cc3)cc12,i
Cc1ccc(NC(=O)CCC(=O)O)c(C)c1,i
CN(c1ccccc1)S(=O)(=O)c1ccc(C(=O)Nc2nc(-c3ccccn3)cs2)cc1,i
CC(C)NC(=O)c1cc(-c2ccc(Cl)c(Cl)c2)on1,i
C[C@@H](NC(=O)/C(C#N)=C/c1ccc(O)c(O)c1)c1ccccc1,58.0%*
O=C(O)c1ccc(CN2C[C@H](O)C[C@H]2c2nc(-c3ccccc3)no2)cc1,i
Fc1cccc(CN2CCc3c([nH]c4ccccc34)C2)c1,i
C=CCc1cccc2cc(C(=O)Nc3ccccc3Cl)c(=O)oc12,i
